# PubChem BioAssay (EPA / NIEHS)
# Records with an inconclusive call do not appear. Calls of active or inactive are those of the source. How the source made its calls, unless noted: active means hit-call score of the fitted dose curve at least 0.9, where 1 is the maximum; inactive means score below 0.9.
# Target: Cytochrome P450 2C19 (Homo sapiens) (UniProt P33261)
# Assay: NVS_ADME_hCYP2C19: NovaScreen (NVS) CYP450-related Enzyme Activity (ADME) Assay for human CYP2C19 (AID 2283113; active means hit-call score of the fitted dose curve at least 0.9, where 1 is the maximum;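 further: potency for inhibition seen as loss of fluorescent signal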)
# Summary of the method: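 Compounds first screened in duplicate at 10 uM, then confirmed in concentration series. Insect-cell-expressed human CYP2C19 turned over a fluorogenic substrate, and fluorescence was read after 1 h. Inhibition taken as signal loss relative to acetonitrile.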
row,SMILES,AC50
1,CCOC(=O)CC(SP(=O)(OC)OC)C(=O)OCC (centres undefined),9.39 µM (active)
2,CCCOCC(=Nc1ccc(Cl)cc1C(F)(F)F)n1ccnc1,0.16 µM (active)
3,CC(COc1ccc(Oc2ccccc2)cc1)Oc1ccccn1 (centres undefined),13.7 µM (active)
4,CCCSP(=O)(OCC)Oc1ccc(Br)cc1Cl (centres undefined),10 µM (active)

# Target: rat CYP2A1, Cyp2a1 (gene 24894) (UniProt P11711)
# Assay: NVS_ADME_rCYP2A1: NovaScreen (NVS) CYP450-related Enzyme Activity (ADME) Assay for rat CYP2A1 (AID 2283114)
# Summary of the method: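 Cell-free fluorescence enzyme-activity read on recombinant rat CYP2A1, taken 0.75 h post-dosing. Compounds were screened in duplicate at 10 uM, then hits tested in concentration series (max 20 uM); inhibition scored relative to acetonitrile baseline.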
# Chain of rat CYP2A1, Cyp2a1 (gene 24894) (P11711 whole entry, looked up): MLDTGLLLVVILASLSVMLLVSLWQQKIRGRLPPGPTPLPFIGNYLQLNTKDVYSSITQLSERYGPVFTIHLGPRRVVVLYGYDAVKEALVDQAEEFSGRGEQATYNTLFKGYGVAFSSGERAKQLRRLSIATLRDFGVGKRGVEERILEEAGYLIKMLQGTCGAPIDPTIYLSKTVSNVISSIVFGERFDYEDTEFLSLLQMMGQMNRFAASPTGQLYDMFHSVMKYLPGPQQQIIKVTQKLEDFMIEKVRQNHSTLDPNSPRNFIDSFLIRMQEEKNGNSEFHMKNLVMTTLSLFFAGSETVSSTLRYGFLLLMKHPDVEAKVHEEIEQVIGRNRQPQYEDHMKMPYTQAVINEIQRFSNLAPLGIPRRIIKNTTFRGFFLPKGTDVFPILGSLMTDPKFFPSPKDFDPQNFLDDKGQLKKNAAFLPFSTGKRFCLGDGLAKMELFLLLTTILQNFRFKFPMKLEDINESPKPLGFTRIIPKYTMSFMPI
SMILES,AC50,outcome
CCOP(=S)(OCC)Oc1ccc([N+](=O)[O-])cc1,5.89 µM (active),–
CN(C)C(=O)Nc1cccc(C(F)(F)F)c1,4.33 µM (active),–
CCOP(=S)(OCC)Oc1ccc2c(C)c(Cl)c(=O)oc2c1,–,inactive
C#CC(C)(C)NC(=O)c1cc(Cl)cc(Cl)c1,1.43 µM (active),–
FC(F)C(F)(F)OCC(Cn1cncn1)c1ccc(Cl)cc1Cl (centres undefined),1.85 µM (active),–
CC(C1CC1)C(O)(Cn1cncn1)c1ccc(Cl)cc1 (centres undefined),4.58 µM (active),–
CCC(=O)Nc1ccc(Cl)c(Cl)c1,2.2 µM (active),–
C[Si](Cn1cncn1)(c1ccc(F)cc1)c1ccc(F)cc1,1.39 µM (active),–
CCOC(=O)CC(SP(=O)(OC)OC)C(=O)OCC (centres undefined),–,inactive
CCCOCC(=Nc1ccc(Cl)cc1C(F)(F)F)n1ccnc1,0.955 µM (active),–
